The structures appear in SMILES notation. Active and inactive are the calls of the source. Rule for the calls: active = hit-call score of the fitted dose curve at least 0.9, where 1 is the maximum; inconclusive = response in the unintended direction; inactive = score below 0.9.

Sequence of Peroxisome proliferator-activated receptor gamma (Homo sapiens) (P37231 whole entry, looked up, the tested form may be a part): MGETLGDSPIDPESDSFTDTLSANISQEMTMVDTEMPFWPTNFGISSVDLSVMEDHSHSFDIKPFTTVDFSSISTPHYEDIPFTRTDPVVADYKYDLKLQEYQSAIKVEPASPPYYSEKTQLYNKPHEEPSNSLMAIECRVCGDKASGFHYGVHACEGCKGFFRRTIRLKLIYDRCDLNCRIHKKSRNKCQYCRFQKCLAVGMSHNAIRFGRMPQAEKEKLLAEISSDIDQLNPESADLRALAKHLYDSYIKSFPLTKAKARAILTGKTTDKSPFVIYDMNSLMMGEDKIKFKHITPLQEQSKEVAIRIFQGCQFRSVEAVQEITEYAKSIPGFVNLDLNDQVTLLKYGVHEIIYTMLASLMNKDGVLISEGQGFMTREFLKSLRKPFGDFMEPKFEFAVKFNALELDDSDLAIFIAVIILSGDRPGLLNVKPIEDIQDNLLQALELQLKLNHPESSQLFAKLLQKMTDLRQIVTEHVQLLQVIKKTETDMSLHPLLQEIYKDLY

The target of this experiment is Peroxisome proliferator-activated receptor gamma (Homo sapiens) (UniProt P37231). Nature of the experiment: OT_PPARg_PPARgSRC1_1440: Odyssey Thera (OT) 24-hour Protein-Complementation Assay for Peroxisome Proliferator-activated Receptor Gamma/ SRC-1 Co-activator (AID 2283388).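 Note: nuclear to cytoplasmic ratio of reconstituted Venus YFP fluorescence in fixed imaged cells.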 Here is the method:
OT_PPARg_PPARgSRC1_1440 is a cell-based assay that uses HEK293T, a human kidney cell line, with measurements taken at 24 hours after chemical dosing in a 384-well plate.OT_PPARg_PPARgSRC1_1440 is one of one assay component(s) measured or calculated from the OT_PPARg_PPARgSRC1_1440 assay. It is designed to make measurements of protein fragment complementation, a form of binding reporter, as detected with fluorescence intensity signals by Protein-fragment Complementation technology.Data from the assay component OT_PPARg_PPARgSRC1_1440 was analyzed into 1 assay endpoint. This assay endpoint, OT_PPARg_PPARgSRC1_1440, was analyzed in the positive analysis fitting direction relative to DMSO as the negative control and baseline of activity. Using a type of binding reporter, measures of receptor for gain-of-signal activity can be used to understand the binding at the pathway-level as they relate to the gene PPARG. Furthermore, this assay endpoint can be referred to as a primary readout, because the performed assay has only produced 1 assay endpoint. To generalize the intended target to other relatable targets, this assay endpoint is annotated to the nuclear receptor intended target family, where the subfamily is non-steroidal.
The OT PPARg/SRC-1 assay assessed receptor-chemical interactions using a rapidly maturing, intensely fluorescent mutant of YFP known as Venus, rationally dissected into two separate fragments. The fragments were obtained as follows: first, fragments coding for YFP1 and YFP2 (corresponding to amino acid residues 1-158 and 159-239 of the full length YFP, respectively) were generated by oligonucleotide synthesis (Blue Heron Biotechnology), and then PCR mutagenesis was used to generate the mutant fragments IFP1 and IFP2. Fusion constructs were transfected into HEK293T cells with a (Gly4Ser)2 linker between the PPARg/SRC-1 and YFP fragment genes to facilitate complementation when interacting proteins bring fragments into close proximity. The construct is transiently transfected in HEK293T cells 48 hours prior to treatment with test compounds. Cells are seeded into optical quality 384-well poly-D-lysine coated plates in MEM alpha medium (Invitrogen) supplemented with 10 percent FBS (Gemini Bio-Products) 1 percent penicillin and 1 percent streptomycin, and grown in 37C incubator equilibrated to 5 percent CO2. Cells are allowed to adhere for 24 hours prior to treatment with compounds of interest or controls for 24 hours. Cells are fixed in 4 percent formaldehyde and stained with Draq5 (BioStatus) to identify cells and subcellular compartment boundaries prior to signal detection. 8 Images per well were acquired on an Evotec Opera at 2 wavelengths (488 and 635nm), and the ratio of fluorescence in the nucleus relative to fluorescence in the cytoplasm (N/C Ratio) in the 488nm channel was calculated for a minimum of 350 cells per image.
`OCC(CO)(CO)CO`: the molecule was called inactive.
With `NC(N)=O`, the molecule was classed as inactive.
For the molecule `O=c1[nH]cnc2c1ncn2[C@H]1CC[C@@H](CO)O1`, the outcome was inactive.
As for `CCCCCCOC(=O)CC(CC(=O)OCCCCCC)(OC(=O)CCC)C(=O)OCCCCCC`, the call was inactive.
For the molecule `O=C(O)c1cccc(C(=O)O)c1`, the molecule was classed as inactive.
With `CCCCCCCCCC` the entry was “inactive”; with `OCCOCCOCCO`, “inactive”; with `Cn1c(=O)c2[nH]cnc2n(C)c1=O`, “inactive”.
With `NC(=O)N1c2ccccc2C=Cc2ccccc21`, the outcome was inactive.
In the case of `CCc1ccc(O)c(C(C)(C)C)c1`, the molecule was classed as inactive.
As for `C=CCc1cc(S(=O)(=O)c2ccc(O)c(CC=C)c2)ccc1O`, the molecule was called inactive.
The value for `c1ccc2c(c1)-c1cccc3c1c-2cc1ccccc13` was “inactive”; that for `O=C(O)c1ccc2c(c1)nc(C(=O)NC1CCN(C3CC3)CC1)n2Cc1cc(-c2ccc(Cl)s2)on1` was “inactive”.
The value for `CNC(C)=O` was “inactive”.
As for `CCCCCCCC1CCC(=O)O1` (stereo not given), the molecule was classed as inactive.
For the molecule `COCc1nnc(-c2ccc[n+]([O-])c2)n1-c1c(Cl)c(Cl)cc2[nH]c(=O)c(=O)[nH]c12`, the outcome was inactive.
`CCCOc1ccc(S(=O)(=O)N2CCN(CC)CC2)cc1-c1nc2c(CC)n(Cc3ccccn3)nc2c(=O)[nH]1`: the molecule was classed as inactive.
Regarding `CCCC(CCC)C(=O)O`, the result was inactive.
Turning to `Cc1cccc(O)c1C`, the call was inactive.
With `CC(C)C(=O)Nc1ccc([N+](=O)[O-])c(C(F)(F)F)c1`, the call was inactive.
For the molecule `CC(=O)c1ccccc1`, the molecule was called inactive.
The value for `O=C1CN(N=Cc2ccc([N+](=O)[O-])o2)C(=O)N1` was “inactive”.
For `Cc1nccn1-c1ccc(Sc2cccc(C3(C(N)=O)CCOCC3)c2)cc1`, the outcome was inactive.
As to `COc1cc2c(c(OC)c1OC)-c1ccc(OC)c(=O)cc1[C@@H](NC(C)=O)CC2`, the molecule was classed as inactive.
Consider `O=C(O)[C@H](O)[C@@H](O)C(=O)O`, for which the molecule was called inactive.
With `CCCc1ccccc1` the entry was “inactive”.
For `Nc1ccn([C@@H]2O[C@H](CO)[C@@H](O)[C@@H]2O)c(=O)n1`, the result was inactive.
In the case of `CC(C)CC(C)O` (stereo not given), the outcome was inactive.
Consider `CC(C)CCCCCCOC(=O)C1CCCCC1C(=O)OCCCCCCC(C)C` (stereo not given), for which the outcome was inactive.
`O=C(O)CO`: the molecule was classed as inactive.
As to `CCCCOC(=O)c1ccccc1`, the result was inactive.
The value for `COc1cc(C(C)C)c2c(c1)S(=O)(=O)N(COc1cc(=O)n3cccc(OCCN4CCCCC4)c3n1)C2=O` was “inactive”; that for `C[C@@H](Oc1ccc(CNC(=O)c2cccnc2Oc2ccc3c(c2)OCO3)c(F)c1)C(=O)O` was “inactive”; that for `CC(C)c1nnc2ccc(-c3ocnc3-c3cc(F)ccc3F)cn12` was “inactive”.
Turning to `CCCCN1C(=O)[C@@H]([C@H](O)C2CCCCC2)NC(=O)C12CCN(Cc1ccc(Oc3ccc(C(=O)O)cc3)cc1)CC2`, the outcome was inactive.
Take `CCCCCOC(C)=O`: the call was inactive.
With `OC[C@H]1O[C@@](CO)(O[C@H]2O[C@H](CO)[C@@H](O)[C@H](O)[C@H]2O)[C@@H](O)[C@@H]1O`, the result was inactive.
Take `CCCCC(CC)C(=O)OCCOCCOCCOC(=O)C(CC)CCCC` (stereo not given): the molecule was classed as inactive.
For the molecule `CCOc1ccc2[nH]cc(C(=O)NCc3ccccc3)c(=O)c2n1`, the outcome was inactive.
As to `OC(CCl)CCl`, the result was inactive.

Source of the values: PubChem BioAssay (EPA / NIEHS).
